Reference: PubChem BioAssay AID588397 (National Center for Advancing Translational Sciences (NCATS), 2011)
About 1,000 (77%) of roughly 1,300 compounds were called active. Another 7% or so got no clear call; they are omitted. The call rests on the fitted dose curve; in most records, active means well fitted inhibition curve with a large enough effect; inconclusive means small, poorly fitted or top-dose-only effect; inactive means no such curve, though single readings can be large or run the other way. The set was probably picked from earlier hits. The list shows a part of the results.

Assay: qHTS of small molecules that selectively kill Giardia lamblia: Hit Validation.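 Further: viability measured as ATP content by luminescence so killing lowers signal; nearly all actives have a fitted effect of over 65% in size.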
Settings: Giardia lamblia trophozoite viability, dose-response; series mostly up to 38.3 µM; activity change, negative = killing: at the top concentration
From the text: Giardia lamblia is a human pathogen afflicting impoverished nations, and the most common cause of outbreaks of diarrhea in the United States. Giardia has been classified by the CDC as a category B bioterrorism organism. The favored anti giardiasis drugs in the US are metronidazole or tinidazole, compounds that have undesirable side effects. Moreover, increasing resistance to drug regimes and recurrence are a concern. It is thus clear that alternative drug treatments are needed.
In a collaboration between the University of Maryland, College Park and the NIH Chemical Genomics Center, a bioluminescence Giardia viability assay based on the trophozoites' ATP content was developed. This assay is suitable for high throughput screening, and miniaturized the assay for compound screening in 1536-well plates. The goal of the project is to screen the Molecular Libraries Small Molecule Repository (MLSMR) for compounds that selectively kill Giardia trophozoites.
NIH Chemical Genomics Center [NCGC]
NIH Molecular Libraries Probe Centers Network [MLPCN]
Assay Submitter (PI): Osnat Herzberg, University of Maryland, College Park, MD.
1. Dispense 2 ul/well media
2. Dispense 23 nl/well compounds
3. Dispense 4 ul/well Giardia trophozoites at a concentration of 100 cells/well
4. Incubate 48 hrs at 37 deg C anaerobically
5. Dispense 4 ul/well ATPLite 1-Step Luminescence assay kit
6. Incubate 15-30 min at room temperature
7. Read luminescence signal on ViewLux plate reader
On the % scale 0 is the no-effect control and ±100 the full control effect; potency means the concentration at half of the fitted maximal effect.

SMILES | Potency | activity change, negative = killing
O=S1(=O)[C@H]2C[C@@H]3C=C[C@@]2(CN1Cc1cccc(F)c1)O3 |  | -10.8% (inactive)
O=C(Nc1ncc([N+](=O)[O-])s1)c1ccco1 | 0.818 µM (active) | 
O=[N+]([O-])c1ccc(/C=N/Nc2ccnc3cc(Cl)ccc23)o1 | 2.05 µM (active) | 
CCOC(=O)Cc1csc(SCC(=O)NC2CCCCC2)n1 |  | -6.03% (inactive)
CCOCCOc1nc2c(c(=O)n(C)c(=O)n2C)n1Cc1ccc(C)cc1 |  | -13.5% (inactive)
CC(C)c1ccc(N=c2c([N+](=O)[O-])nn(-c3ccc4c(c3)OCCO4)n2O)cc1 | 2.05 µM (active) | 
Cc1ccc(S(=O)(=O)N2CCN(C(=O)COc3ccc(C)nc3[N+](=O)[O-])CC2)c(C)c1 | 4.1 µM (active) | 
COC(=O)c1sc(NC(=O)c2ccc(OC)cc2OC)nc1C | 0.365 µM (active) | 
O=[N+]([O-])C(/C=C(\Cl)[N+](=O)[O-])=C(N1CCCCC1)N1CCCCC1 | 0.516 µM (active) | 
O=[N+]([O-])c1nn(-c2ccc3c(c2)OCCO3)n(O)c1=NCc1ccc(F)cc1 | 4.6 µM (active) | 
COCCn1c(C)cc(/C=C2\NC(=S)N(C)C2=O)c1C |  | -34.6% (inactive)
COc1ccc2nc(N3CCN(C(=O)c4ccc([N+](=O)[O-])o4)CC3)sc2c1 | 1.83 µM (active) | 
O=C(N/N=C/c1ccc([N+](=O)[O-])o1)c1cn2ccc3ccccc3c2n1 | 0.918 µM (active) | 
COc1cc2c3c(c1OC)C1(C=CC(=NNC(N)=O)C=C1)CC3N(C(C)=O)CC2 (centres undefined) |  | 8.72% (inactive)
COc1ccc(CCN=c2c([N+](=O)[O-])nn(-c3cccc(C)c3)n2O)cc1OC | 5.16 µM (active) | 
Cc1c(N=Nc2ccc(O)cc2)c(=O)n(-c2ccccc2)n1C | 5.16 µM (active) | 
Cc1noc(/C=C/c2cccnc2)c1[N+](=O)[O-] | 8.18 µM (active) | 
CC(NC(=O)c1ccccc1F)c1nnc(SCC(=O)NC2CCCC2)n1C (centres undefined) |  | -17% (inactive)
O=c1c(-c2cccc([N+](=O)[O-])c2)[n+]([O-])c2ccccc2n1O | 5.16 µM (active) | 
CC(=O)OCON[N+]([O-])=NC(C)C | 0.918 µM (active) | 
CS(=O)(=O)N1CCN(c2ccc(NC(=O)c3ccc([N+](=O)[O-])o3)cc2)CC1 | 0.579 µM (active) | 
O=[N+]([O-])c1[nH]cnc1/C=C/c1ccccc1 | 1.83 µM (active) | 
Cc1ccc(NC(=O)Cn2cnc([N+](=O)[O-])c2)cc1C | 8.18 µM (active) | 

SMILES | Potency | activity change, negative = killing
N#C/C(=C(/O)c1ccc([N+](=O)[O-])s1)c1nc2ccccc2[nH]1 | 2.31 µM (active) | 
Cc1cc(C(=O)N/N=C/c2ccc(O)c([N+](=O)[O-])c2)n[nH]1 | 6.5 µM (active) | 
CCN(CC(=O)NCc1cccs1)C(=O)c1ccc([N+](=O)[O-])o1 | 0.41 µM (active) | 
CCS(=O)(=O)N1Cc2ccccc2CC1C(=O)Nc1ccccc1OC (centres undefined) |  | -4.77% (inactive)
O=C(NNC(=O)c1cc(-c2ccncc2)nc2ccccc12)c1ccccc1O |  | -14.2% (inactive)
COc1ccccc1CN=c1c([N+](=O)[O-])nn(-c2ccc3c(c2)OCCO3)n1O | 4.6 µM (active) | 
CN1C2=CC=CC=CC2=[N+](C)C12C([N+](=O)[O-])=CC(=[N+]([O-])[O-])C=C2[N+](=O)[O-] (centres undefined) | 0.206 µM (active) | 
Cc1c(Cl)cccc1N=c1c([N+](=O)[O-])nn(-c2ccccc2)n1O | 0.516 µM (active) | 
CCn1nnc(NC(=O)c2ccc(C(C)(C)C)cc2)n1 | 7.29 µM (active) | 
Cc1cc([N+](=O)[O-])nn1Cc1noc(C(=O)NCc2ccc3c(c2)OCO3)n1 |  | -30.3% (inactive)
CCNc1nc(NCC)nc(-n2nc(C)cc2C)n1 |  | -58.2% (inactive)
O=C(Nc1ccc2oc(-c3ccncc3)nc2c1)c1ccc([N+](=O)[O-])o1 | 0.918 µM (active) | 
Cc1cc(C(=O)COC(=O)c2cccc(NS(C)(=O)=O)c2)c(C)n1CC1CCCO1 (centres undefined) | 4.1 µM (active) | 
Cc1nc2cc(-c3ccc(Cl)cc3)nn2c(NCCN(C)C)c1C | 0.918 µM (active) | 
CN(C)c1cc(NC(=O)CNC(C)(C)CC(C)(C)C)c2ccccc2n1 | 1.03 µM (active) | 
Cc1cc(C)cc(N=c2c([N+](=O)[O-])nn(-c3cccc(Cl)c3)n2O)c1 | 3.26 µM (active) | 
CN(C(=O)c1ccc(F)c(S(=O)(=O)N2CCOCC2)c1)C1CCCCC1 |  | 9.08% (inactive)
O=C(N/N=C/c1ccc([N+](=O)[O-])o1)c1cc2c(ccc3ccccc32)o1 | 0.729 µM (active) | 
CCc1cccc(N=c2c([N+](=O)[O-])nn(-c3ccc4c(c3)OCCO4)n2O)c1 | 0.818 µM (active) | 
CS(=O)(=O)N1CCN(c2ccc([N+](=O)[O-])c3cccnc23)CC1 | 1.03 µM (active) | 
O=C(O)C1CCN(c2ccccc2[N+](=O)[O-])CC1 | 5.79 µM (active) | 
O=C(Nc1ccc(N2CCN(C(=O)c3ccccc3)CC2)cc1)c1ccc([N+](=O)[O-])o1 | 0.818 µM (active) | 
O=[N+]([O-])c1ccc(N2CCN(CCO)CC2)c2ncccc12 | 1.45 µM (active) | 

SMILES | Potency | activity change, negative = killing
CN(C)c1ccc(C2NC(=O)c3ccccc3N2)cc1 (centres undefined) | 6.5 µM (active) | 
COc1ccc(S(=O)(=O)Nc2c(O)c3ccccc3oc2=O)cc1 |  | -9.08% (inactive)
COc1ccc(-n2c(C)cc(C(=O)COc3ccc(C)nc3[N+](=O)[O-])c2C)cc1 | 1.83 µM (active) | 
COc1nn(C(C)C(=O)N2N=C(C(F)F)CC2(O)C(F)F)cc1[N+](=O)[O-] (centres undefined) | 0.46 µM (active) | 
CCCNC(=O)Cn1c(=O)n(C)c2ccccc21 |  | 2.52% (inactive)
N#Cc1c(N2CCN(c3ccc([N+](=O)[O-])cc3)CC2)[n+](=O)c2ccc(Cl)cc2n1[O-] | 1.3 µM (active) | 
Cc1ccc(C)c(-c2nnc(NC(=O)c3ccc([N+](=O)[O-])o3)o2)c1 | 0.516 µM (active) | 
O=C(Nc1ccc2nc(-c3ccco3)[nH]c2c1)c1cccs1 | 5.79 µM (active) | 
CCOC(=O)c1ccc(NS(C)(=O)=O)cc1 |  | -33.5% (inactive)
CCC1=C(OC(=O)N(CC)CC)N2C(=O)OC(=NCC(=O)OC)[C@]2(C)[C@H]2C1=CC[C@H]1C(=O)N(CC)C(=O)[C@H]12 |  | -6.74% (inactive)
COCCn1c(C)cc(C(=O)COc2ccc(C)nc2[N+](=O)[O-])c1C | 0.918 µM (active) | 
O=[N+]([O-])c1nn(-c2ccc3c(c2)OCCO3)n(O)c1=NC1CCN(Cc2ccccc2)CC1 | 0.46 µM (active) | 
O=[N+]([O-])c1ccc(O/N=[N+](\[O-])N2CCCCC2)c([N+](=O)[O-])c1 | 5.16 µM (active) | 
O=C(N/N=C/c1ccc([N+](=O)[O-])o1)c1ccccc1-n1cccc1 | 1.16 µM (active) | 
COc1ccc(-c2nc3ccccc3n2OCC(=O)O)cc1 | 5.79 µM (active) | 
CCOC(=O)CSc1ccc(C(=O)NCCCN2CCOCC2)cc1[N+](=O)[O-] | 18.3 µM (active) | 
Cc1cc(C(=O)CCC(=O)NC(C)c2ccc(S(N)(=O)=O)cc2)c(C)s1 (centres undefined) |  | -28% (inactive)
CC(=NN1CC(=O)NC1=O)c1ccc([N+](=O)[O-])o1 | 1.45 µM (active) | 
COc1cc(-c2noc(C)c2C(=O)NCC[C@@H]2CCCN2C)cc(OC)c1OC |  | 10.1% (inactive)
Cn1cc([N+](=O)[O-])c(C(=O)Nc2sc3c(c2C#N)CCC3)n1 | 2.31 µM (active) | 
CN(C(=O)c1cccc(NC(=O)Cc2ccc(NC(=O)C3CCN(C(=O)c4ccccc4)CC3)cc2)c1)C1CC1 |  | 4.59% (inactive)
COc1ccc(OCC(=O)NNC(=O)C2CCN(c3ncnc4sc(C)c(C)c34)CC2)cc1 |  | -39.1% (inactive)
CCOC(=O)CN1C(=O)S/C(=C/c2cccc([N+](=O)[O-])c2O)C1=O | 2.31 µM (active) | 

SMILES | Potency | activity change, negative = killing
O=[N+]([O-])c1cc(S(=O)(=O)N2CCOCC2)ccc1NS(=O)(=O)c1ccccc1 | 1.83 µM (active) | 
Clc1ccc2c(N/N=C/c3ccccc3Br)ccnc2c1 | 1.63 µM (active) | 
CS(=O)(=O)N1CCN(c2ccccc2NC(=O)c2ccc([N+](=O)[O-])o2)CC1 | 1.3 µM (active) | 
Cn1c(-c2ccc(C(=O)c3ccccc3)s2)nc2ccccc21 | 3.26 µM (active) | 
O=C1c2ccc3c4c(ccc(c24)C(=O)N1CCCCO)C(=O)N(CCCCO)C3=O | 1.83 µM (active) | 
O=[N+]([O-])c1cccc2nc3ccccc3c(NCCCn3ccnc3[N+](=O)[O-])c12 | 1.63 µM (active) | 
CC(C)C(=O)NC(=S)Nc1ccc(S(=O)(=O)N2CCCC2)cc1 |  | -15.4% (inactive)
CCCCOc1ccc(C(=O)NCC(=O)NCCCn2nc(C)cc2C)cc1 |  | -2.52% (inactive)
O=C(CNc1ccc2ccccc2c1)N/N=C/c1ccc([N+](=O)[O-])o1 | 1.03 µM (active) | 
O=C(c1ccc2c3n(nc2c1)-c1ccccc1CO3)N1CCCCC1 | 2.31 µM (active) | 
C#CCCOC(=O)Nc1ccccc1 |  | -5.13% (inactive)
Clc1ccc(CSc2nc3ccncc3[nH]2)cc1 | 0.579 µM (active) | 
Cc1cnc([N+](=O)[O-])n1CCOC(=O)NC(=O)c1ccc(F)cc1 | 1.16 µM (active) | 
CCOC(=O)C1CCN(C(=O)c2c(C)oc3c2C(=O)c2ccccc2C3=O)CC1 | 2.05 µM (active) | 
COc1cccc(/C=C/c2ccc3ccccc3n2)c1OC(C)=O | 8.18 µM (active) | 
O=[N+]([O-])c1ccc(-c2ccn[nH]2)o1 | 0.0516 µM (active) | 
O=C(O)c1cccc(CN2C(=O)S/C(=C/c3ccccc3[N+](=O)[O-])C2=O)c1 |  | -35.3% (inactive)
Cc1ccc(-c2nnc(NC(=O)c3ccc([N+](=O)[O-])o3)o2)c(C)c1 | 0.41 µM (active) | 
CC(=O)N1CCN(c2ccc(NC(=O)c3ccc([N+](=O)[O-])o3)cc2Cl)CC1 | 1.45 µM (active) | 
Nc1ncnc2c1ncn2C1O[C@H](CO)[C@@H](O)[C@@H]1O (some centres undefined) | 0.818 µM (active) | 
